These results are taken from PubChem BioAssay (EPA / NIEHS).

Molecules are shown by their SMILES. Activity calls are given as the source filed them. How the source made its calls: active means hit-call score of the fitted dose curve at least 0.9, where 1 is the maximum; inactive means score below 0.9.

Common to all, as to settings: mRNA level, 48 h; actives raise or lower the signal
Read-out in assay [1]: Nuclear factor NF-kappa-B p105 subunit (Homo sapiens) (UniProt P19838)
As to the kind of experiment: LTEA_HepaRG_NFKB1: Life Technologies and Expression Analysis (LTEA) Assay for Nuclear Factor Kappa B Subunit 1 (NFKB1) using HepaRG (AID 2283521).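 Further: differentiated human HepaRG liver cells in serum-free induction medium.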 The essentials:
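NFKB1 transcript was measured by TaqMan qRT-PCR on Fluidigm arrays, normalised to three housekeeping genes and fitted in both directions against 0.5% DMSO. HepaRG cells were dosed in duplicate for 48 h in serum-free induction medium, eight half-log steps from 100 uM.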

Read-out in assay [2]: Protein phosphatase 2A (PPP2R4), PTPA (gene 5524)
The experiment in a line: LTEA_HepaRG_PPP2R4: Life Technologies and Expression Analysis (LTEA) Assay for Protein phosphatase 2A (PPP2R4) using HepaRG (AID 2283522). The essentials:
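Readout is PPP2R4 transcript level by microfluidic qRT-PCR after 48 h chemical treatment of human HepaRG liver cells. Concentrations spanned 100 uM downward in half-log steps; gain or loss of signal was fitted relative to DMSO.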

Read-out in assay [3]: Phosphatase and tensin (PTEN), PTEN (gene 5728)
The experiment in a line: LTEA_HepaRG_PTEN: Life Technologies and Expression Analysis (LTEA) Assay for Phosphatase and tensin (PTEN) using HepaRG (AID 2283523). The essentials:
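Read-out is PTEN transcript level by multiplexed TaqMan qRT-PCR after 48 h chemical treatment of human HepaRG cultures in serum-free induction medium. Concentrations spanned 100 uM downward in half-log steps, 0.5% DMSO throughout; activity fitted in both directions against vehicle.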

Read-out in assay [4]: solute carrier (SLC22A1), SLC22A1 (gene 6580)
As to the kind of experiment: LTEA_HepaRG_SLC22A1: Life Technologies and Expression Analysis (LTEA) Assay for solute carrier (SLC22A1) using HepaRG (AID 2283524).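 On AC50: differentiated human HepaRG liver cells in serum-free induction medium.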 In outline: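 HepaRG (human liver line), 48 h dosing in serum-free induction medium; 8 conc., half-log down from 100 uM, 0.5% DMSO vehicle, duplicates. Endpoint: SLC22A1 mRNA, qRT-PCR, housekeeping-normalized; gain/loss fit vs DMSO.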

Read-out in assay [5]: Pyruvate Dehydrogenase Kinase 4 (PDK4), PDK4 (gene 5166)
As to the kind of experiment: LTEA_HepaRG_PDK4: Life Technologies and Expression Analysis (LTEA) Assay for Pyruvate Dehydrogenase Kinase 4 (PDK4) using HepaRG (AID 2283525). The essentials:
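In this multiplexed human HepaRG expression assay, cells are treated 48 h with test chemicals across an eight-point range starting at 100 uM. PDK4 mRNA changes, normalized to ACTB/GAPDH/POLR2A, are fitted in both directions relative to vehicle.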

Read-out in assay [6]: NAD(P)H dehydrogenase [quinone] 1 (NQO1), NQO1 (gene 1728)
The experiment in a line: LTEA_HepaRG_NQO1: Life Technologies and Expression Analysis (LTEA) Assay for NAD(P)H dehydrogenase [quinone] 1 (NQO1) using HepaRG (AID 2283526). In outline: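 HepaRG, 48 h post-plating → serum-free induction medium → test chemical 48 h (duplicate, 100 uM top, half-log x8, 0.5% DMSO) → RNA isolation → qRT-PCR, ACTB/GAPDH/POLR2A normalization; bidirectional curve fit vs DMSO baseline.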

Read-out in assay [7]: Nuclear factor erythroid 2-related factor 2 (Homo sapiens) (UniProt Q16236)
As to the kind of experiment: LTEA_HepaRG_NFE2L2: Life Technologies and Expression Analysis (LTEA) Assay for Nuclear factor erythroid 2-related factor 2 (NFE2L2) Transcription Factor using HepaRG (AID 2283527). The essentials: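 Transcript level of NFE2L2 is the read-out, measured by microfluidic TaqMan qRT-PCR and normalized to three housekeeping genes. Human HepaRG cultures received test chemical for 48 h at up to 100 uM in half-log steps. Gain or loss of signal is fitted relative to 0.5% DMSO.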

Read-out in assay [8]: succinate dehydrogenase complex iron sulfur subunit B (SDHB), SDHB (gene 6390)
The experiment in a line: LTEA_HepaRG_SDHB: Life Technologies and Expression Analysis (LTEA) Assay for succinate dehydrogenase complex iron sulfur subunit B (SDHB) using HepaRG (AID 2283528). The essentials: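 SDHB transcript level read by TaqMan qRT-PCR, housekeeping-normalised (ACTB, GAPDH, POLR2A), after 48 h chemical treatment of plated HepaRG cells; eight concentrations top 100 uM, half-log steps, 0.5% DMSO, duplicates; fitted both directions against DMSO.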

Read-out in assay [9]: Signal transducer and activator of transcription 3 (Homo sapiens) (UniProt P40763)
The experiment in a line: LTEA_HepaRG_STAT3: Life Technologies and Expression Analysis (LTEA) Assay for Signal transducer and activator of transcription (STAT3) using HepaRG (AID 2283529). The essentials:
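Read-out is STAT3 mRNA level by qRT-PCR, normalized to three housekeeping genes, in human HepaRG liver cells treated for 48 h. Concentrations ran from 100 uM downward in half-log steps; curves were fitted for gain or loss relative to 0.5% DMSO.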

Read-out in assay [10]: solute carrier (SLCO1B1), SLCO1B1 (gene 10599)
As to the kind of experiment: LTEA_HepaRG_SLCO1B1: Life Technologies and Expression Analysis (LTEA) Assay for solute carrier (SLCO1B1) using HepaRG (AID 2283530). In outline: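 SLCO1B1 transcript read by qRT-PCR (Fluidigm arrays), normalized to three housekeeping genes, after 48 h chemical exposure of HepaRG cells; bidirectional concentration-response fitting versus 0.5% DMSO baseline. Eight-point half-log series, maximum 100 uM.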

Chain of Nuclear factor NF-kappa-B p105 subunit (Homo sapiens) (P19838 whole entry, looked up): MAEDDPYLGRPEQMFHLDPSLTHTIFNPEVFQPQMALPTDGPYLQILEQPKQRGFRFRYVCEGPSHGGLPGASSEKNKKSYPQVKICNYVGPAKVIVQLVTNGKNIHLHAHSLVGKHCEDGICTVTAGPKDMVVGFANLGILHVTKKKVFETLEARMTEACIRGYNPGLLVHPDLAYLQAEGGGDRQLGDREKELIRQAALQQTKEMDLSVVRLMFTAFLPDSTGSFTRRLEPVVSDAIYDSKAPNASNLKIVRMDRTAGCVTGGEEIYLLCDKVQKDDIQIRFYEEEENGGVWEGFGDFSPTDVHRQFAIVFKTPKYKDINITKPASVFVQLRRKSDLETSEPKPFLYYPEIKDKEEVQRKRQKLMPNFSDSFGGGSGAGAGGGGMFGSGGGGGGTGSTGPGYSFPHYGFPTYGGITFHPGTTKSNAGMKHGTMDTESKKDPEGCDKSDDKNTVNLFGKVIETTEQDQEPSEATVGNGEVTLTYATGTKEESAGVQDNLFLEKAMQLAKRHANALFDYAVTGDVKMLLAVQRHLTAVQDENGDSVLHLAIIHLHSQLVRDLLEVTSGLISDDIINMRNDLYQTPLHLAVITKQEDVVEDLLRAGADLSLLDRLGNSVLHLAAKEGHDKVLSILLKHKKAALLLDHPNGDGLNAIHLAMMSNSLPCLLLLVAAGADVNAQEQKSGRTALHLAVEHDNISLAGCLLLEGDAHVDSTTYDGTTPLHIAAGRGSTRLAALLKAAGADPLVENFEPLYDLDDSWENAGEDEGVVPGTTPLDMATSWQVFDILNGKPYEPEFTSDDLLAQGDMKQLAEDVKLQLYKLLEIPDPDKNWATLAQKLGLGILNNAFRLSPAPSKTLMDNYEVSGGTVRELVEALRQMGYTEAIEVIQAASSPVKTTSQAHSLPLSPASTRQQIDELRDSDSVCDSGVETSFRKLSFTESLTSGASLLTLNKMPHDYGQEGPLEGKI
Chain of Signal transducer and activator of transcription 3 (Homo sapiens) (P40763 whole entry, looked up): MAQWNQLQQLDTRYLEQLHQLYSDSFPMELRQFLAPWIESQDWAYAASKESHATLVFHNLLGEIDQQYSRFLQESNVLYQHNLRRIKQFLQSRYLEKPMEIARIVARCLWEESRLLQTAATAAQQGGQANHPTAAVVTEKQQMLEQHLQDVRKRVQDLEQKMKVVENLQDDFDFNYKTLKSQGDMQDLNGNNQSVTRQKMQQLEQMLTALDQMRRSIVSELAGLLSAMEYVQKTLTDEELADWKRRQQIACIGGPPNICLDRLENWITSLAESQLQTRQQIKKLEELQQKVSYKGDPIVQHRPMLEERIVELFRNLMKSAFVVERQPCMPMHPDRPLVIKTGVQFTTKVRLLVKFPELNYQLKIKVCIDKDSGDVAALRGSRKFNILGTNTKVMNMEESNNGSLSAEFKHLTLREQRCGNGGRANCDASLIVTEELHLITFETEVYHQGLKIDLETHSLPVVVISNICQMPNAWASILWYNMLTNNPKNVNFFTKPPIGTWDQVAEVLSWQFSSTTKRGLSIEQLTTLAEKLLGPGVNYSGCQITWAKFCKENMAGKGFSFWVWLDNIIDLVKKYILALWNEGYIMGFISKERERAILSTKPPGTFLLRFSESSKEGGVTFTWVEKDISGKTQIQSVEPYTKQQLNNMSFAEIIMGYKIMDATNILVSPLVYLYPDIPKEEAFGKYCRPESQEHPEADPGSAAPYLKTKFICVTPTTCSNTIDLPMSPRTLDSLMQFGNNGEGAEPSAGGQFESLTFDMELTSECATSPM
Chain of Nuclear factor erythroid 2-related factor 2 (Homo sapiens) (Q16236 whole entry, looked up): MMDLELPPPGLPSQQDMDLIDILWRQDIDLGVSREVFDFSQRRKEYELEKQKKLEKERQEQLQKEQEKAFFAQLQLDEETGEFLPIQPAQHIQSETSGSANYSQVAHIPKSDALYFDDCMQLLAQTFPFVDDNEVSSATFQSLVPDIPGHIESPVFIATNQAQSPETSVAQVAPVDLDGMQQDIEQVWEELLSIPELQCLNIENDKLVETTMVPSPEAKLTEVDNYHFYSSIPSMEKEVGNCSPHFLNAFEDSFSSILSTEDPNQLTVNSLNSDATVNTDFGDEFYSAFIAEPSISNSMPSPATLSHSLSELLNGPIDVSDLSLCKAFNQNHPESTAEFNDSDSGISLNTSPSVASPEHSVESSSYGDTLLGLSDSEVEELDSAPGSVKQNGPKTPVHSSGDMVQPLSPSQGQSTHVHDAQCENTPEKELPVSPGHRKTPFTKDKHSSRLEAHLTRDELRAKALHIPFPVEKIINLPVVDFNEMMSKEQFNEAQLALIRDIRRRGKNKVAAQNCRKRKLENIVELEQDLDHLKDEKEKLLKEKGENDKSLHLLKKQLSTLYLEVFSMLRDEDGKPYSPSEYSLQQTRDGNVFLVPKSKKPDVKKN

`CCCCCOC(=O)c1ccccc1C(=O)OCCCCC`: the compound was classed as inactive in [1], in [2], in [3], in assay [4], in [5] and in assay [6]. For the same compound, the call in assay [7], in [8], in assay [9] and in [10] was inactive.

Take `CC(C)(C)OOC(=O)c1ccccc1`: the outcome in assay [1], in assay [2], in assay [3], in assay [4], in assay [5] and in assay [6] was inactive. Also, the compound was classed as inactive in [7], in assay [8], in assay [9] and in assay [10].

Consider `O=C(Oc1ccc(Br)cc1)N1CCN2CCC1CC2`, for which the outcome in assay [1], in assay [2], in assay [3], in [4], in assay [5] and in assay [6] was inactive. Moreover, the result in assay [7], in [8], in assay [9] and in assay [10] was inactive.

As to `CCCSC(=O)N(CCC)CCC`, the compound was classed as inactive in assay [1], in assay [2], in assay [3], in assay [4], in [5] and in assay [6]. The compound was classed as inactive in assay [7], in [8], in [9] and in assay [10].

Consider `Cc1ccc(N=C=O)cc1N=C=O`, for which the compound was classed as inactive in [1], in [2], in assay [3], in assay [7], in assay [8] and in assay [9]. The compound was classed as inactive in [10]. The values for the AC50 in assay [4], in [5] and in assay [6] were 30.6 µM (active), 19.6 µM (active) and 38.9 µM (active), respectively.

With `CC(C)(C)C(O)(CCc1ccc(Cl)cc1)Cn1cncn1` (stereo not given), the result in assay [1], in assay [3], in [6], in assay [8], in assay [9] and in [10] was inactive. Further, the AC50 is 50 µM (active) in assay [2], 73.2 µM (active) in assay [4], 80.9 µM (active) in assay [5] and 50 µM (active) in assay [7].

Turning to `O=[N+]([O-])c1ccc(Oc2ccc(Cl)cc2Cl)cc1`, the call in assay [1], in assay [2], in assay [3], in assay [4], in [6] and in [7] was inactive. Further, the call in [8], in assay [9] and in assay [10] was inactive. In [5], the AC50 is 11.3 µM (active).

For the compound `CCC12COCN1COC2`, the compound was called inactive in [1], in assay [2], in assay [3], in assay [4], in [5] and in assay [6]. Further, the call in assay [7], in assay [8], in assay [9] and in assay [10] was inactive.

Turning to `Clc1ccc(C(c2ccc(Cl)cc2)C(Cl)Cl)cc1`, the compound was classed as inactive in assay [1], in assay [2], in assay [3], in assay [5], in assay [6] and in [7]. The compound was called inactive in assay [8], in [9] and in assay [10]. Also, the AC50 in [4] is 78.2 µM (active).

On to `Nc1ccc(Cc2ccc(N)cc2)cc1`, for which the outcome in assay [1], in [2], in assay [3], in assay [4], in [5] and in assay [6] was inactive. In addition, the compound was classed as inactive in assay [7], in assay [8], in [9] and in assay [10].

In the case of `CN(C)c1ccc(C(=O)c2ccc(N(C)C)cc2)cc1`, the compound was called inactive in [1], in [2], in assay [3], in [6], in assay [7] and in assay [8]. Also, the compound was classed as inactive in assay [9] and in assay [10]. Further, the AC50 in assay [4] was 50 µM (active); in assay [5] it was 25.8 µM (active).

`Cn1cc(-c2ccccc2)c(=O)c(-c2cccc(C(F)(F)F)c2)c1`: the compound was called inactive in assay [1], in assay [2], in [3], in assay [4], in assay [6] and in [8]. Moreover, the call in [9] and in assay [10] was inactive. For the same compound, the AC50 in assay [5] was 50 µM (active); in [7] it was 20.9 µM (active).

As to `[Cl-].[Cl-].[Hg+2]`, the compound was classed as inactive in assay [1], in assay [2], in [3], in [4], in assay [5] and in assay [6]. Further, the compound was called inactive in assay [7], in assay [8], in assay [9] and in assay [10].

Take `CC(C)N(Cc1ccccc1)C(=O)C(C)(C)C`: the call in assay [1], in assay [2], in [3], in assay [4], in assay [5] and in assay [6] was inactive. The result in assay [7], in assay [8], in assay [9] and in assay [10] was inactive.

Consider `Cc1ccc(N)c(N)c1`, for which the compound was classed as inactive in assay [1], in assay [2], in assay [3], in assay [4], in assay [5] and in assay [6]. The compound was called inactive in assay [7], in [8], in assay [9] and in [10].

Consider `CNC(=O)Oc1cccc2c1OC(C)(C)C2`, for which the result in assay [2], in [3], in assay [4], in [6], in [7] and in assay [8] was inactive. Further, the outcome in assay [9] and in assay [10] was inactive. In addition, the AC50 in assay [5] was 4.56 µM (active).

`OCCOCCO`: the compound was called inactive in assay [2], in assay [3], in assay [4], in assay [5], in assay [6] and in [7]. Besides, the outcome in [8], in [9] and in assay [10] was inactive.

On to `O=C1CCCO1`, for which the outcome in assay [2], in assay [4], in assay [5], in assay [7], in assay [8] and in assay [9] was inactive. Further, the compound was classed as inactive in assay [10]. In addition, the half-maximal activity concentration (AC50) was 82.9 µM (active) in [3] and 50 µM (active) in assay [6].

As to `CCOc1cccc(C2(N3CCN(c4ccccc4)CC3)CCC(C)CC2)c1` (stereo not given), the call in assay [2], in assay [3], in assay [4], in assay [5], in assay [6] and in assay [7] was inactive. For the same compound, the outcome in [8], in [9] and in assay [10] was inactive.

For the compound `c1ccc2c(c1)-c1cccc3cccc-2c13`, the result in assay [1], in assay [2], in assay [3], in assay [4], in assay [5] and in assay [6] was inactive. Besides, the compound was classed as inactive in assay [7], in assay [8], in assay [9] and in [10].

With `CN(C)c1ccccc1`, the compound was classed as inactive in assay [2], in assay [3], in assay [4], in [5], in assay [6] and in assay [7]. Also, the outcome in [8], in assay [9] and in assay [10] was inactive.
